Test results as given in the supplement of paper PMC10849652.
About 8,800 targets were measured; listed, in parts, are those with a hit and a random draw of the rest. About 0.5% of all pairs of compound and target were hits.

Tests used:
Assay in all cases: log2 fold change, soluble protein after heating vs DMSO (PISA); higher = thermal stabilisation; K562 lysate, 10 uM; active = over 0.2 and 3.5 SD of the protein, either way, in both replicates (recomputed)
vemurafenib = compound: CCCS(=O)(=O)Nc1ccc(F)c(C(=O)c2c[nH]c3ncc(-c4ccc(Cl)cc4)cc23)c1F [vemurafenib]
Outline: (§1)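 Pellets of K562 cells were dounce-homogenised in PBS pH 7.4 with 1 mM MgCl2, and the crude extract was held at 1 mg/mL protein for a 30 min treatment with 10 μM compound. Aliquots were heated for 3 min over 48°C-58°C and pooled before NP-40 was added to 0.5% at 4°C. The supernatant from 21,000xg for 90 min was quantified by TMTpro 16plex LC-MS/MS with channel sums equalised. Values are reported from duplicates as log-two fold change in thermal stability relative to solvent controls.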

[1] = compound: CCCS(=O)(=O)Nc1ccc(F)c(C(=O)c2c[nH]c3ncc(Cl)cc23)c1F
Outline: as §1

barasertib = compound: CCN(CCCOc1ccc2c(Nc3cc(CC(=O)Nc4cccc(F)c4)[nH]n3)ncnc2c1)CCOP(=O)(O)O [barasertib]
Outline: as §1

[2] = compound: CC[C@@H]1C(=O)N(C)c2cnc(Nc3ccc(C(=O)NC4CCN(C)CC4)cc3OC)nc2N1C1CCCC1
Outline: as §1

volasertib = compound: CC[C@@H]1C(=O)N(C)c2cnc(Nc3ccc(C(=O)N[C@H]4CC[C@H](N5CCN(CC6CC6)CC5)CC4)cc3OC)nc2N1C(C)C [volasertib]
Outline: as §1

[3] = compound: CCn1c(C(=O)N(C2CC2)C2CC2)cc2c3c(ncn3C)c(Nc3cc(C)n(C)n3)nc21
Outline: as §1

[4] = compound: CCn1cc(-c2ccnc3[nH]c(-c4cccc(CN(C)C)c4)cc23)c(-c2ccc(NC(=O)N(C)C)cc2)n1
Outline: as §1

[5] = compound: CN1CCC(CNc2ccc3ncc(-c4cccc(OC(F)(F)F)c4)n3n2)CC1
Outline: as §1

saracatinib = compound: CN1CCN(CCOc2cc(OC3CCOCC3)c3c(Nc4c(Cl)ccc5c4OCO5)ncnc3c2)CC1 [saracatinib]
Outline: as §1

sotrastaurin = compound: CN1CCN(c2nc(C3=C(c4c[nH]c5ccccc45)C(=O)NC3=O)c3ccccc3n2)CC1 [sotrastaurin]
Outline: as §1

alvocidib = compound: CN1CC[C@H](c2c(O)cc(O)c3c(=O)cc(-c4ccccc4Cl)oc23)[C@H](O)C1 [alvocidib]
Outline: as §1

Tubastatin A = compound: CN1CCc2c(c3ccccc3n2Cc2ccc(C(=O)NO)cc2)C1 [Tubastatin A]
Outline: as §1

[6] = compound: CNC(=O)C1=CC=CC=C1NC2=NC(=NC=C2Cl)NC3=C(C=C(C=C3)N4CCOCC4)OC
Outline: as §1

defactinib = compound: CNC(=O)c1ccc(Nc2ncc(C(F)(F)F)c(NCc3nccnc3N(C)S(C)(=O)=O)n2)cc1 [defactinib]
Outline: as §1

[7] = compound: CNc1nc(-c2ccc3c(N)n[nH]c3c2)cc(N2C[C@@H](C(=O)NC3CCCCC3)CC[C@H]2C)n1
Outline: as §1

encorafenib = compound: COC(=O)N[C@@H](C)CNc1nccc(-c2cn(C(C)C)nc2-c2cc(Cl)cc(NS(C)(=O)=O)c2F)n1 [encorafenib]
Outline: as §1

[8] = compound: COC(=O)[C@H](CCSC)NC(=O)C1=C(C=C(C=C1)NC[C@H](CS)N)C2=CC=CC=C2
Outline: as §1

alisertib = compound: COc1cc(Nc2ncc3c(n2)-c2ccc(Cl)cc2C(c2c(F)cccc2OC)=NC3)ccc1C(=O)O [alisertib]
Outline: as §1

[9] = compound: COc1cc2nc(-c3cc(F)ccc3O)nc(N[C@@H]3CNC[C@H]3C(C)(C)O)c2cc1OC
Outline: as §1

gefitinib = compound: COc1cc2ncnc(Nc3ccc(F)c(Cl)c3)c2cc1OCCCN1CCOCC1 [gefitinib]
Outline: as §1

Measured: log2 fold change

HSPA14 (UniProt Q0VDF9)
UniProt Q0VDF9, sequence (Q0VDF9 whole entry, looked up): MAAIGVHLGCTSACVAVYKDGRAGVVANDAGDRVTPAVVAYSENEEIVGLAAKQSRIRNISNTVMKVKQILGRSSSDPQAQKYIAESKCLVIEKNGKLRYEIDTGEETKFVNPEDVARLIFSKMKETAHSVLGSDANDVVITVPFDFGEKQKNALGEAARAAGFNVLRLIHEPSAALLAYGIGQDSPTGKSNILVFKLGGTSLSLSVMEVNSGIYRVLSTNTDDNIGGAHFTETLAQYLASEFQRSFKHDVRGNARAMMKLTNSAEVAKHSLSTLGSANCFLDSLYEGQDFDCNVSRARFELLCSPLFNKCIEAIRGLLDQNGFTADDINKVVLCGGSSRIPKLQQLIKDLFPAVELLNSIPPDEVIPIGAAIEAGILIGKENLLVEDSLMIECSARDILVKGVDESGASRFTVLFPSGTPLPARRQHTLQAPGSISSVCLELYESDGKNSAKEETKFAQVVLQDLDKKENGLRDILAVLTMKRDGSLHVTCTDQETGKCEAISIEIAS
inactive: vemurafenib 0.023 | [1] 0.011 | barasertib 0.001 | [2] -0.026 | volasertib -0.043 | [3] 0.013 | [4] 0.04 | [5] -0.021 | saracatinib 0.002 | sotrastaurin 0.039 | alvocidib 0.001 | Tubastatin A -0.081 | [6] 0.01 | defactinib 0.012 | [7] -0.011 | encorafenib -0.004 | [8] 0.153 | alisertib 0.028 | [9] 0 | gefitinib 0.02

HSD17B12 (UniProt Q53GQ0)
active: [4] -0.304
inactive: vemurafenib 0.073 | [1] 0.005 | barasertib 0.047 | [2] 0.003 | volasertib -0.096 | [3] -0.024 | [5] -0.107 | saracatinib 0.105 | sotrastaurin 0.071 | alvocidib 0.012 | Tubastatin A -0.089 | [6] -0.11 | defactinib -0.021 | [7] -0.046 | encorafenib -0.016 | [8] 0.035 | alisertib 0.022 | [9] 0.009 | gefitinib -0.131

HDAC10 (UniProt Q969S8)
UniProt Q969S8, sequence (Q969S8 whole entry, looked up): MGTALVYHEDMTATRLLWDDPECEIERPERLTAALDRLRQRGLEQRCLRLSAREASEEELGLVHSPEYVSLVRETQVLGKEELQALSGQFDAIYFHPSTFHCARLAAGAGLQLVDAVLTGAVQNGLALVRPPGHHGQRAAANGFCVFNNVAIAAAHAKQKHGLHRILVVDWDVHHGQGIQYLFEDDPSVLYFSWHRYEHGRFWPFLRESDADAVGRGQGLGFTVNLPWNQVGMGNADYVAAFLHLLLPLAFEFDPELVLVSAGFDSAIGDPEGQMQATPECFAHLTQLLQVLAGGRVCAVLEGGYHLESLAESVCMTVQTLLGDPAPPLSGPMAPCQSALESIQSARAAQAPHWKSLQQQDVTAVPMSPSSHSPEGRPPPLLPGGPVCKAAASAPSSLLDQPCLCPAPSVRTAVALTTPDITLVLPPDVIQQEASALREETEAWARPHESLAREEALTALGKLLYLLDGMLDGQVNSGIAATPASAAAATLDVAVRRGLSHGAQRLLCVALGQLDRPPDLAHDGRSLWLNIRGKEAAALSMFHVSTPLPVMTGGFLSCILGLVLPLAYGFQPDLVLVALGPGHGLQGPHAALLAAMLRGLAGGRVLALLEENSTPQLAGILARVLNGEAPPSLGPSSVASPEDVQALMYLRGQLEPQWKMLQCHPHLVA
active: Tubastatin A 0.49
inactive: vemurafenib 0.142 | [1] -0.093 | barasertib 0.009 | [2] -0.052 | volasertib -0.056 | [3] -0.117 | [4] -0.026 | [5] 0.02 | saracatinib -0.052 | sotrastaurin -0.069 | alvocidib 0.033 | [6] -0.075 | defactinib -0.135 | [7] -0.014 | encorafenib 0.091 | [8] 0.08 | alisertib 0.047 | [9] -0.006 | gefitinib 0.165

HDAC2 (UniProt Q92769)
inactive: vemurafenib -0.025 | [1] 0.035 | barasertib 0.009 | [2] -0.012 | volasertib -0.009 | [3] 0.002 | [4] -0.052 | [5] 0.055 | saracatinib 0.02 | sotrastaurin -0.024 | alvocidib -0.01 | Tubastatin A -0.012 | [6] -0.007 | defactinib 0.006 | [7] 0.003 | encorafenib -0.006 | [8] 0.007 | alisertib 0.002 | [9] 0 | gefitinib 0.013

GLB1 (UniProt P16278)
UniProt P16278, sequence (P16278 whole entry, looked up): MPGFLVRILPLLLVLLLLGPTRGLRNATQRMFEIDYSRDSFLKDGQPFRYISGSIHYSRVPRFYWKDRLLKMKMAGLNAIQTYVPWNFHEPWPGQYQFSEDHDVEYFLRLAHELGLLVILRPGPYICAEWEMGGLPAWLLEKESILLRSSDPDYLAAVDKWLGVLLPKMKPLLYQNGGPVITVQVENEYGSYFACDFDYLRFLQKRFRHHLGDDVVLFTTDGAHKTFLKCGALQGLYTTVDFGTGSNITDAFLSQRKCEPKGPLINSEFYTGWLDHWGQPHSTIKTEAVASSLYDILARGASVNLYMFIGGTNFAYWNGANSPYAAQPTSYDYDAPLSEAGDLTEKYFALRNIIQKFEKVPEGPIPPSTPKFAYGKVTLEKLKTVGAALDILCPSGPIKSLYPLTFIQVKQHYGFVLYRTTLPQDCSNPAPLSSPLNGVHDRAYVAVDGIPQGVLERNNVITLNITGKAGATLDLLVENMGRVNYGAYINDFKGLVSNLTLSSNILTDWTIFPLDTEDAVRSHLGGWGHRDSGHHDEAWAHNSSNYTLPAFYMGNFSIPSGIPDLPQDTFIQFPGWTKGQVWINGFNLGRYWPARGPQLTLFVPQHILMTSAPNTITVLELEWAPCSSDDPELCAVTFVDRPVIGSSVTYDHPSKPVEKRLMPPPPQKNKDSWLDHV
inactive: vemurafenib -0.034 | [1] 0.012 | barasertib -0.029 | [2] 0.02 | volasertib -0.045 | [3] -0.017 | [4] -0.066 | [5] 0.019 | saracatinib -0.032 | sotrastaurin 0.043 | alvocidib -0.042 | Tubastatin A -0.032 | [6] 0.005 | defactinib 0.006 | [7] 0.055 | encorafenib -0.036 | alisertib 0.022 | [9] 0.007 | gefitinib -0.015
active: [8] 0.327

HDAC1 (UniProt Q13547)
UniProt Q13547, sequence (Q13547 whole entry, looked up): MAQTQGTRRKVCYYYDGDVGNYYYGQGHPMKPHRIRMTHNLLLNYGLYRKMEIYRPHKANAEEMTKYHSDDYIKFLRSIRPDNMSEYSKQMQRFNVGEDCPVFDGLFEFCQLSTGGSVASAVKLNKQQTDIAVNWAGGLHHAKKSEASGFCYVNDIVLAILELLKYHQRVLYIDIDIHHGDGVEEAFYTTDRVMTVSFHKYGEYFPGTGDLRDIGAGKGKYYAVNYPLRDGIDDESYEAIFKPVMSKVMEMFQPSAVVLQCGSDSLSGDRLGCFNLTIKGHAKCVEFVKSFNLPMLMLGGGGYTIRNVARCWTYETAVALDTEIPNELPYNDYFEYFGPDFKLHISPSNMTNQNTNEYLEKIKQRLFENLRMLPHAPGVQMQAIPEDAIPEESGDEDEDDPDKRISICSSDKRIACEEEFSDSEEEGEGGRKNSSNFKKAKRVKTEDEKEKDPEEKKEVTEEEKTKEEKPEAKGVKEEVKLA
inactive: vemurafenib 0.01 | [1] 0.022 | barasertib -0.001 | [2] -0.004 | volasertib -0.019 | [3] 0.03 | [4] -0.036 | [5] -0.001 | saracatinib 0.014 | sotrastaurin -0.011 | alvocidib 0.003 | Tubastatin A -0.027 | [6] -0.015 | defactinib 0.014 | [7] -0.012 | encorafenib 0.006 | [8] 0.04 | alisertib 0.017 | [9] -0.031 | gefitinib 0.004

HNRNPAB isoform 3 (UniProt Q99729)
UniProt Q99729, sequence (Q99729 whole entry, looked up): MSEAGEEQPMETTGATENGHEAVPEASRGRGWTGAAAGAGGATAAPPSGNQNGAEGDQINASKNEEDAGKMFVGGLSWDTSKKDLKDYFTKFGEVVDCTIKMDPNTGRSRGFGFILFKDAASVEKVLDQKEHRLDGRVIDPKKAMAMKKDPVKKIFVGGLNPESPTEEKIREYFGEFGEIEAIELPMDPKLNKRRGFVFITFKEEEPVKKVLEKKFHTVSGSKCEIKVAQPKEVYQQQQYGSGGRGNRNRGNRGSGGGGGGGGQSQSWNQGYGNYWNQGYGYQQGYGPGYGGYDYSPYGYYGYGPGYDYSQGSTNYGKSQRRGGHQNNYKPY
inactive: vemurafenib 0.018 | [1] -0.001 | barasertib -0.003 | [2] 0.033 | volasertib 0.019 | [3] 0.011 | [4] -0.096 | [5] -0.004 | saracatinib 0.027 | sotrastaurin -0.013 | alvocidib -0.018 | Tubastatin A 0.021 | [6] -0.018 | defactinib 0.017 | [7] 0.043 | encorafenib -0.012 | [8] -0.016 | alisertib -0.035 | [9] 0 | gefitinib 0.03

HAUS8 (UniProt Q9BT25)
UniProt Q9BT25, sequence (Q9BT25 whole entry, looked up): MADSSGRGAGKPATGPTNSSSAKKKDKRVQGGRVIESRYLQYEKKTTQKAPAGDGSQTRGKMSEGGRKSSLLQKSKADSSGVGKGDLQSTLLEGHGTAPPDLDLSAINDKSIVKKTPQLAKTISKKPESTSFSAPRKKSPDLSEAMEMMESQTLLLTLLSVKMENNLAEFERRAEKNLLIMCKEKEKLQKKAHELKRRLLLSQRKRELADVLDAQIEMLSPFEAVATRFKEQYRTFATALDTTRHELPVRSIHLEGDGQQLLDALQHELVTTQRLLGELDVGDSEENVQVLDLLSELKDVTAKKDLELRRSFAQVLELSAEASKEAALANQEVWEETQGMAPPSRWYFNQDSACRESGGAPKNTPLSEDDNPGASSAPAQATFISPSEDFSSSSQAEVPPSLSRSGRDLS
inactive: vemurafenib -0.042 | [1] 0.04 | barasertib -0.05 | [2] -0.049 | volasertib 0.037 | [3] -0.005 | [4] -0.048 | [5] 0.029 | saracatinib 0.031 | sotrastaurin -0.001 | alvocidib 0.067 | Tubastatin A -0.173 | [6] -0.012 | defactinib -0.06 | [7] 0.064 | encorafenib 0.063 | [8] -0.004 | alisertib -0.063 | [9] -0.075 | gefitinib -0.031

HNRNPUL1 (UniProt Q9BUJ2)
inactive: vemurafenib -0.042 | [1] 0.005 | barasertib -0.004 | [2] -0.032 | volasertib 0.005 | [3] 0.034 | [4] 0.017 | [5] 0.019 | saracatinib 0.041 | sotrastaurin 0.014 | alvocidib 0.006 | Tubastatin A 0.01 | [6] -0.011 | defactinib 0.002 | [7] -0.027 | encorafenib 0.003 | [8] -0.003 | alisertib -0.012 | [9] 0.007 | gefitinib -0.015

ILRUN (UniProt Q9H6K1)
UniProt Q9H6K1, sequence (Q9H6K1 whole entry, looked up): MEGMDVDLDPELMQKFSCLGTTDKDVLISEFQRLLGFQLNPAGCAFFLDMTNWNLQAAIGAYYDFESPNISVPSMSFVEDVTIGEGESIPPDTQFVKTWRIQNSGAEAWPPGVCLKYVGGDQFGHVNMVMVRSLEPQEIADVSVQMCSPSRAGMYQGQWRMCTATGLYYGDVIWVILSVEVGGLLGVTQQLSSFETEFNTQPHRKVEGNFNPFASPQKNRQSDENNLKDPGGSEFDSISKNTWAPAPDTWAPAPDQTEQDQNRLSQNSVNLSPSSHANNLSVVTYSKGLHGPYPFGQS
inactive: vemurafenib -0.012 | [1] 0.048 | barasertib 0.06 | [2] -0.001 | volasertib -0.058 | [3] -0.059 | [4] -0.109 | [5] 0.067 | saracatinib 0.024 | sotrastaurin -0.003 | alvocidib 0.031 | Tubastatin A -0.059 | [6] 0.047 | defactinib -0.01 | [7] -0.004 | encorafenib 0.052 | [8] -0.03 | alisertib 0.123 | [9] 0.056 | gefitinib 0.115

GSTZ1 (UniProt G3V4T6)
active: [8] 0.35
inactive: vemurafenib -0.013 | [1] -0.024 | barasertib 0.018 | [2] -0.101 | volasertib -0.02 | [3] -0.029 | [4] -0.116 | [5] 0.087 | saracatinib -0.012 | sotrastaurin -0.018 | alvocidib -0.016 | Tubastatin A 0.018 | [6] 0.01 | defactinib 0.061 | [7] 0.028 | encorafenib -0.045 | alisertib 0.023 | [9] 0.049 | gefitinib 0.002

GLUL (UniProt P15104)
UniProt P15104, sequence (P15104 whole entry, looked up): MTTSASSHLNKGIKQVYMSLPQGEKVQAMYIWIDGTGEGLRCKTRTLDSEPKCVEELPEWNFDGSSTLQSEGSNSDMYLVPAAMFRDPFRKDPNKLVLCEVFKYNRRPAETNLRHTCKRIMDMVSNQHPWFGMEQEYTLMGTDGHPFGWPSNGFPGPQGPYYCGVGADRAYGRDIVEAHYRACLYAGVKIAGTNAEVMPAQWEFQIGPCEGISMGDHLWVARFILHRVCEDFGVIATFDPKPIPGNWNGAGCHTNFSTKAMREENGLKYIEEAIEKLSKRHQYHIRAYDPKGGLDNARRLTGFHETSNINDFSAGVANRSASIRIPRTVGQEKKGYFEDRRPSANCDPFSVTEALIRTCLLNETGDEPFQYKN
inactive: vemurafenib -0.055 | [1] 0.012 | barasertib -0.026 | [2] -0.028 | volasertib -0.024 | [3] 0.021 | [4] 0.326 | [5] -0.058 | saracatinib -0.004 | sotrastaurin 0.016 | alvocidib 0.011 | Tubastatin A 0.015 | [6] 0.034 | defactinib 0.027 | [7] -0.125 | encorafenib -0.002 | [8] 0.029 | alisertib 0.002 | [9] -0.019 | gefitinib -0.004

HLCS (UniProt P50747)
inactive: vemurafenib -0.002 | [1] 0.034 | barasertib -0.001 | [2] -0.034 | volasertib -0.054 | [3] 0.003 | [5] -0.041 | saracatinib -0.026 | sotrastaurin 0.027 | alvocidib -0.015 | Tubastatin A 0.036 | [6] 0.018 | defactinib 0.017 | [7] 0.025 | encorafenib 0.003 | [8] 0.053 | alisertib -0.01 | [9] 0.038 | gefitinib 0.013
active: [4] 0.293

GLUD2 (UniProt P49448)
UniProt P49448, sequence (P49448 whole entry, looked up): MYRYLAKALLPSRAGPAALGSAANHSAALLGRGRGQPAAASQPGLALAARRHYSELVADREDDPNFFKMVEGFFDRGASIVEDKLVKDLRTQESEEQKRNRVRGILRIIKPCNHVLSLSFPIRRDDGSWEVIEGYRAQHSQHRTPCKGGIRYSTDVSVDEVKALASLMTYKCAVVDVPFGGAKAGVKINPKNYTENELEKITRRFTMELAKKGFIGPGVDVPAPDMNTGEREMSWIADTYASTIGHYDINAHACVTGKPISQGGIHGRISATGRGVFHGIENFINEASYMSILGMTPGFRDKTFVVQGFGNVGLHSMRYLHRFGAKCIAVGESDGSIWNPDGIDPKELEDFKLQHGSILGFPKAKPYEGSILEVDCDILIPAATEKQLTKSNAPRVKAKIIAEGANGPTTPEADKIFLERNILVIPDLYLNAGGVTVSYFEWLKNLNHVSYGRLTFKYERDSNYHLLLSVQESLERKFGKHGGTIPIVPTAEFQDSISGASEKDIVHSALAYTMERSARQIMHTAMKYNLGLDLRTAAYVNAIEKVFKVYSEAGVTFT
inactive: vemurafenib 0.177 | [1] -0.042 | barasertib -0.069 | [2] 0.02 | volasertib -0.145 | [3] -0.031 | [4] -0.024 | [5] 0.046 | saracatinib 0.007 | sotrastaurin -0.039 | alvocidib -0.029 | Tubastatin A 0.12 | [6] 0.053 | defactinib 0.061 | [7] 0.02 | encorafenib 0.066 | [8] 0.115 | alisertib -0.06 | [9] -0.021 | gefitinib 0.036

IRAK4 (UniProt Q9NWZ3)
active: [6] 0.261
inactive: vemurafenib -0.028 | [1] -0.005 | barasertib 0.107 | [2] -0.085 | volasertib -0.022 | [3] 0.063 | [4] 0.001 | [5] 0.19 | saracatinib 0.045 | sotrastaurin -0.022 | alvocidib 0.01 | Tubastatin A -0.083 | defactinib 0.145 | [7] -0.018 | encorafenib -0.032 | [8] 0.032 | alisertib 0.006 | [9] 0.111 | gefitinib 0.045

HNRNPDL (UniProt O14979)
UniProt O14979, sequence (O14979 whole entry, looked up): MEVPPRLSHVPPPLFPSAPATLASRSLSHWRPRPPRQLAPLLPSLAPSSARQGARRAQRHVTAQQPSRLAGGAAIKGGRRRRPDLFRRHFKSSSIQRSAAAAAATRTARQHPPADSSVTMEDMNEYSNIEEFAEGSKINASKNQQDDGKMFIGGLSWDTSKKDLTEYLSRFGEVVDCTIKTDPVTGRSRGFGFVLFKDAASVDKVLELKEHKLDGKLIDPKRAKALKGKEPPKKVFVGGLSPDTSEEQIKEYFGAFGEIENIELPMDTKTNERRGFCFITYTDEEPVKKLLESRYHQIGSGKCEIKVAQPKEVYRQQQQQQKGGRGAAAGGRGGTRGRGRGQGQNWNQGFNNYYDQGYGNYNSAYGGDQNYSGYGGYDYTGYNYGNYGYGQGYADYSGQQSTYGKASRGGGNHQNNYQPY
inactive: vemurafenib -0.039 | [1] 0.026 | barasertib -0.03 | [2] 0.008 | volasertib -0.002 | [3] 0.003 | [4] 0.043 | [5] 0.018 | saracatinib -0.036 | sotrastaurin -0.098 | alvocidib 0.01 | Tubastatin A -0.017 | [6] 0.018 | defactinib -0.006 | [7] -0.002 | encorafenib -0.028 | [8] -0.017 | alisertib 0.04 | [9] -0.005 | gefitinib -0.029
